10 molecules from PubChem BioAssay (NCATS) can be followed below.

Results filed as inconclusive are left out. A number with no mark means an inactive call. Calls of active or inactive are those of the source. Unless noted, calls follow the shape of the dose curve; as a rule, active = well fitted inhibition curve with a large enough effect; inconclusive = small, poorly fitted or top-dose-only effect; inactive = no such curve, though single readings can be large or run the other way.

In one test the target is Cytochrome P450 2C19 (Homo sapiens) (UniProt P33261). Description: qHTS Assay for Inhibitors and Substrates of Cytochrome P450 2C19 (AID 899). Also: nearly all actives have a fitted effect of over 60% in size. Also: potency is read from the fitted curve at half-maximal effect. As to activity, negative = inhibition: % is scaled to controls: 0 for no effect and ±100 for the full control effect. The note with it: recombinant CYP2C19, luciferin-H EGE luminescence; series mostly up to 11.4 µM; activity, negative = inhibition: at the top concentration. An outline of the steps: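 5 nM human CYP2C19 with 10uM Luciferin-H EGE (at KM) in 50mM KPO4, compound preincubated 10 min at 37C, then NADPH regeneration for 60 min at 37C. Luciferin read by luminescence after detection reagent; normalized to 57uM ketoconazole as full inhibition.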
Sequence of Cytochrome P450 2C19 (Homo sapiens) (P33261 whole entry, looked up): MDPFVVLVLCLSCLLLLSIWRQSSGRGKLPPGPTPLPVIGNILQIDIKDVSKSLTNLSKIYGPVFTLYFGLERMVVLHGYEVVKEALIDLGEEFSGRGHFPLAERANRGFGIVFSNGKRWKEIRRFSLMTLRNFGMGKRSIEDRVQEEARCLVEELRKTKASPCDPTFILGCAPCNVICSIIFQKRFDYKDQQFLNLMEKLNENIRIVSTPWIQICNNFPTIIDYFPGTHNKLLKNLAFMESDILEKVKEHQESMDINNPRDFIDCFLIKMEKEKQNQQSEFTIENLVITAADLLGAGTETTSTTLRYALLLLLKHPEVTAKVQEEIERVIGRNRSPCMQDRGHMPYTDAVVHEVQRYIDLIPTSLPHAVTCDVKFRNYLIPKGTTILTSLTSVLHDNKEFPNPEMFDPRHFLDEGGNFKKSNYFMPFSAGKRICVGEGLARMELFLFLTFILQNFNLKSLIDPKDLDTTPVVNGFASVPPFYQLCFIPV
A general note: Quantitative high-throughput screening tests each substance at several concentrations.
In the case of `O=C(O)CC(CC(=O)O)n1cccc1`, the “activity, negative = inhibition” value is 11.4%. As to `CCCCN1CSC(=S)N(Cc2ccccc2)C1`, the Potency is 1.26 µM (active). For `O=C1/C(=C/c2cccnc2)SC(=S)N1Cc1ccco1`, the Potency was 3.16 µM (active).

Take `COc1ccc(-c2cc([C@H](O)[C@@H]3CCCCN3)c3ccccc3n2)cc1`: the Potency was 3.98 µM (active).

As to `CN(Cc1cc(Cl)cc(Cl)c1O)Cc1c(O)ccc2ccccc12`, the Potency is 1.26 µM (active).

As for `CCCn1cnc2c(SCc3ccc(Cl)cc3)nc(N)nc21`, the Potency was 0.501 µM (active). In the case of `C[N+](C)(N)CCC[N+](C)(C)N`, the “activity, negative = inhibition” value was 99%.

System in another test: not listed separately
Description: qHTS Assay for Identification of Small Molecule Agonists for Hypoxia Response Element Signaling Pathway (AID 914; active = well fitted activation curve with a large enough effect in the signal ratio, with a control signal flat, not every such curve was filed as active; the % refers to the signal ratio; also: % of control where 0% means no effect). The note with it: ME-180 (cervical carcinoma) HRE-bla reporter, beta-lactamase ratio, CoCl2, 17 h; activation: hits give high values. An outline of the steps: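 HRE-bla ME-180 cells, overnight plating in Opti-MEM with 0.5% dialyzed FBS; cpd titration + EC50 CoCl2, 17 h, 37 degrees Celsius; CCF4 2.5 h RT; 460/530 nm ratio; AC50.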
In the case of `COCCn1c(=O)c(-c2cc(F)cc(F)c2)nc2cnc(Oc3ccccc3)nc21`, the activation was 20.9%.

Take `CN(C)C(=O)c1ccc(-c2nc(Nc3ccncc3)c3ccccc3n2)cc1`: the activation is -8.23%. On the same count and under the same terms, with `CCOC(=O)C1=C(C)NC(=O)N[C@@H]1c1coc2cc(C)cc(C)c2c1=O` the figure was 23.8%.
